Results published in ChEMBL document CHEMBL1157539, “Thousands of chemical starting points for antimalarial lead identification” (Nature, 2010).

What was measured:
Assay type in all cases: functional
Plasmodium falciparum [1] = test: GSK_TCMDC: Inhibition of Plasmodium falciparum 3D7 in whole red blood cells, using parasite LDH activity as an index of growth. Test compounds present at 2uM
Plasmodium falciparum [2] = test: GSK_TCMDC: Inhibition of Plasmodium falciparum Dd2 in whole red blood cells, using parasite LDH activity as an index of growth. Test compounds present at 2uM
HepG2 = test: GSK_TCMDC: Percent inhibition of human HepG2 cell line. Test compounds present at 10uM.

Row | Compound | Inhibition (Plasmodium falciparum [1]) | Inhibition (Plasmodium falciparum [2]) | Inhibition (HepG2)
1 | CCCCC(=O)Nc1cc(=O)[nH]c2nc(-c3ccc(Cl)cc3)nn12 | 89% | 77% | 1%
2 | COc1ccc(-c2ccc(CNC(=O)c3cccc(C#N)c3)c(F)c2)cc1CN1CCCN(C)CC1.O=C(O)C(F)(F)F | 99% | 30% | 8%
3 | CS(=O)(=O)c1ccc(CNCc2cccc(-c3ccc(-c4nc5cc(C(F)(F)F)ccc5[nH]4)cc3)c2)cc1.O=C(O)C(F)(F)F | 100% | 96% | 31%
4 | Cc1cc(N2CCOCC2)nc2ccc(NC(=O)c3cccc([N+](=O)[O-])c3)cc12 | 97% | 37% | 0%
5 | CC(C)(C)c1ccc(-c2ccccc2CNC(=O)c2cccc(O)c2)cc1 | 99% | 88% | 3%
6 | O=C(CSc1nc2ccccc2c(=O)n1CC1CCCO1)Nc1cc(C(F)(F)F)ccc1Cl (stereo not drawn) | 97% | 95% | 12%
7 | CCC1CCCCN1S(=O)(=O)c1ccc(OC)c(N2CCN(C(=O)C(Cl)(Cl)Cl)CC2)c1 (stereo not drawn) | 89% | 29% | 9%
8 | Cc1cc(=NN=Cc2cccc(Cl)c2)c2ccccc2[nH]1 | 100% | 100% | 22%
9 | CCOC(=O)N1NC(=O)N(c2ccccc2)C1(c1ccccc1)c1ccccc1 | 96% | 82% | 5%
10 | Cc1sc(N2CCN(C)CC2)nc1C(=O)Nc1ccc(F)cc1C(F)(F)F.O=C(O)C(F)(F)F | 92% | 63% | 7%
11 | Cc1ccc(N(CCC(=N)N)Cc2ccccc2)cc1.Cl | 96% | 95% | 6%
